Among the data in PubChem BioAssay (NCI) are growth values, retold here.

Values joined by “and” are separate entries in the source; they are usually repeats but may differ in a detail not shown here. Identical values can stand only once. This is part of a sample that, as a whole, favours compounds with a hit. Of some 83,000 tested, about 20% had one in any assay.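 Single-dose data. Exposure time 48 hours. Values below 10 considered active.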 Active and inactive are the calls of the source.

Among the test systems are HCT-15 colon; HT29 colon; SNB-75 CNS; SNB-19 CNS; U251 CNS; PC-3 prostate; SK-MEL-5 melanoma; LOX IMVI melanoma; SK-MEL-28 melanoma; SK-MEL-2 melanoma; EKVX NSCLC; SN12C renal; UO-31 renal; TK-10 renal; ACHN renal; CAKI-1 renal; A498 renal; CCRF-CEM leukemia; MOLT-4 leukemia; UACC-62 melanoma.
What all share (test): NCI-60 one-dose screen, 48 h (100 = growth as untreated, 0 = no growth, -100 = all killed)
What all share (settings): 10 µM unless noted

As for `CC(=O)Nc1ccc(O)cc1`, the growth was 103% (inactive) and 109% (inactive) and 105% (inactive) in the experiment with HCT-15 colon; 99.8% (inactive) and 96.8% (inactive) and 108% (inactive) with HT29 colon; 99.8% (inactive) and 91.8% (inactive) and 104% (inactive) with SNB-75 CNS; 101% (inactive) in the experiment on SNB-19 CNS; 102% (inactive) and 106% (inactive) and 107% (inactive) in the experiment with U251 CNS; 90.4% (inactive) and 136% (inactive) and 97.6% (inactive) in the experiment with PC-3 prostate. For the same compound, the growth was 98% (inactive) and 113% (inactive) and 112% (inactive) with SK-MEL-5 melanoma; 103% (inactive) and 101% (inactive) and 106% (inactive) in the experiment on LOX IMVI melanoma; 114% (inactive) and 66.2% (inactive) and 125% (inactive) in the experiment on SK-MEL-28 melanoma; 95.7% (inactive) and 81.9% (inactive) and 108% (inactive) in the experiment on SK-MEL-2 melanoma; 95% (inactive) and 101% (inactive) and 113% (inactive) in the experiment with EKVX NSCLC; 90.2% (inactive) and 102% (inactive) and 108% (inactive) in the experiment with SN12C renal. The growth in the experiment on UO-31 renal is 84.3% (inactive) and 98% (inactive) and 90% (inactive); with TK-10 renal, 87.4% (inactive) and 69.9% (inactive) and 101% (inactive); in the experiment on ACHN renal it was 100% (inactive) and 104% (inactive); in the experiment with CAKI-1 renal it was 98% (inactive) and 94.4% (inactive) and 101% (inactive); in the experiment with A498 renal it was 100% (inactive) and 102% (inactive) and 94.1% (inactive); with CCRF-CEM leukemia it was 88.7% (inactive) and 108% (inactive). Further, the growth in the experiment on MOLT-4 leukemia is 102% (inactive) and 100% (inactive).
As to `O=C(/C=C/c1ccccn1)c1ccccc1O`, the growth with HCT-15 colon is 39.4% (inactive) and 62% (inactive); with HT29 colon, 37.7% (inactive) and 29% (inactive); in the experiment with SNB-75 CNS it was 75% (inactive); with SNB-19 CNS, 77.3% (inactive) and 81.6% (inactive); in the experiment on U251 CNS it was 38.3% (inactive) and 68.4% (inactive); in the experiment on PC-3 prostate, 82.8% (inactive). Also, the growth in the experiment with SK-MEL-5 melanoma is 75.2% (inactive) and 88.1% (inactive); with LOX IMVI melanoma, 20.4% (inactive) and 21.7% (inactive); with SK-MEL-28 melanoma, 77.6% (inactive) and 92.6% (inactive); in the experiment with SK-MEL-2 melanoma, 104% (inactive) and 100% (inactive); in the experiment on EKVX NSCLC it was 76% (inactive) and 88.1% (inactive); in the experiment on SN12C renal, 63.7% (inactive) and 88.1% (inactive). The growth in the experiment on UO-31 renal was -17.5% (active) and 74.7% (inactive); in the experiment on TK-10 renal it was 84.4% (inactive) and 55.3% (inactive); in the experiment on ACHN renal it was 65.3% (inactive) and 74.2% (inactive); with CAKI-1 renal it was 34.8% (inactive) and 40% (inactive); in the experiment with A498 renal it was 110% (inactive); in the experiment with CCRF-CEM leukemia it was 13.3% (inactive). Moreover, the growth with MOLT-4 leukemia was 41.5% (inactive).
`CCOC(=O)Nc1ccc2c(c1)/C(=N\NC(N)=S)c1ccccc1-2`: the growth with HCT-15 colon is 22.1% (inactive) and 38.2% (inactive); with HT29 colon, 29.6% (inactive) and 25.8% (inactive); in the experiment with SNB-75 CNS, 70.2% (inactive) and 66.4% (inactive); in the experiment on U251 CNS, 52.6% (inactive) and 48.8% (inactive); in the experiment on PC-3 prostate, 42.5% (inactive) and 90.9% (inactive); in the experiment with SK-MEL-5 melanoma, 38.1% (inactive) and 44.2% (inactive). Besides, the growth is 37.3% (inactive) and 51.3% (inactive) with UACC-62 melanoma; 54.4% (inactive) and 58.4% (inactive) with LOX IMVI melanoma; 50% (inactive) and 75.4% (inactive) with SK-MEL-28 melanoma; 70.1% (inactive) and 93.2% (inactive) in the experiment with SK-MEL-2 melanoma; 68.3% (inactive) and 70.8% (inactive) in the experiment on EKVX NSCLC; 73.3% (inactive) and 71.9% (inactive) in the experiment with SN12C renal. For the same compound, the growth in the experiment on UO-31 renal is 68% (inactive) and 82.5% (inactive); with TK-10 renal, 82.2% (inactive) and 107% (inactive); with CAKI-1 renal it was 43% (inactive) and 73.4% (inactive); with A498 renal, 46.6% (inactive) and 65.5% (inactive); in the experiment on CCRF-CEM leukemia, 19.9% (inactive) and 27.8% (inactive); in the experiment on MOLT-4 leukemia it was 46% (inactive) and 41.8% (inactive).
As to `N#CCCOc1ccccc1`, the growth in the experiment on HCT-15 colon was 97.5% (inactive); with HT29 colon it was 100% (inactive); in the experiment with SNB-75 CNS, 101% (inactive); in the experiment with SNB-19 CNS, 108% (inactive); in the experiment on PC-3 prostate, 88.7% (inactive); in the experiment with SK-MEL-5 melanoma it was 105% (inactive). Also, the growth with UACC-62 melanoma was 127% (inactive); in the experiment on LOX IMVI melanoma it was 102% (inactive); with SK-MEL-28 melanoma, 101% (inactive); in the experiment with SK-MEL-2 melanoma, 89.4% (inactive); with SN12C renal, 99.8% (inactive); in the experiment with UO-31 renal, 92.8% (inactive). The growth with TK-10 renal is 97.2% (inactive); in the experiment with ACHN renal, 102% (inactive); in the experiment with CAKI-1 renal, 91.6% (inactive); in the experiment on A498 renal, 101% (inactive); with CCRF-CEM leukemia, 95.7% (inactive); in the experiment on MOLT-4 leukemia it was 90.4% (inactive).
As to `O=[N+]([O-])c1ccc(N/N=C\c2cc(Br)ccc2O)nc1`, the growth with HCT-15 colon was 21.6% (inactive) and 31.2% (inactive); in the experiment on HT29 colon, 27.8% (inactive); with SNB-75 CNS it was 38.3% (inactive) and 47.7% (inactive); in the experiment on SNB-19 CNS, 29.2% (inactive) and 28.4% (inactive); with U251 CNS, 16.6% (inactive) and 5.3% (active); with PC-3 prostate, 25.8% (inactive). Also, the growth in the experiment with SK-MEL-5 melanoma was -3.76% (active) and -35.9% (active); in the experiment with LOX IMVI melanoma it was 10.5% (inactive) and -18.4% (active); with SK-MEL-28 melanoma it was 37.9% (inactive) and 34.1% (inactive); in the experiment on SK-MEL-2 melanoma it was 39.7% (inactive); with EKVX NSCLC it was 81% (inactive) and 46.4% (inactive); with SN12C renal it was 22.3% (inactive) and 20.3% (inactive). The growth in the experiment with UO-31 renal was -6.22% (active) and -11.8% (active); with TK-10 renal it was 22.1% (inactive) and 37.9% (inactive); in the experiment with ACHN renal, 4.98% (active) and 10.6% (inactive); with A498 renal it was 69.5% (inactive); with CCRF-CEM leukemia, 17.5% (inactive) and -4.06% (active); in the experiment with MOLT-4 leukemia, 12% (inactive) and -9.48% (active).
As to `O=CC(O)C(O)C(O)CO` (stereo not given), the growth in the experiment with HCT-15 colon was 100% (inactive); with HT29 colon it was 113% (inactive) and 102% (inactive); in the experiment with SNB-75 CNS it was 104% (inactive) and 97.8% (inactive); in the experiment with SNB-19 CNS, 103% (inactive) and 113% (inactive); in the experiment on U251 CNS, 102% (inactive) and 105% (inactive); with PC-3 prostate, 41.2% (inactive) and 98.4% (inactive). In addition, the growth is 87.1% (inactive) and 103% (inactive) with SK-MEL-5 melanoma; 104% (inactive) and 109% (inactive) with SK-MEL-28 melanoma; -27.3% (active) in the experiment with SK-MEL-2 melanoma; 114% (inactive) in the experiment with EKVX NSCLC; 95.5% (inactive) and 109% (inactive) in the experiment with SN12C renal; 90.7% (inactive) and 78.5% (inactive) in the experiment with UO-31 renal. Moreover, the growth is 125% (inactive) and 107% (inactive) in the experiment with TK-10 renal; 106% (inactive) and 117% (inactive) in the experiment with CAKI-1 renal; 94.8% (inactive) and 109% (inactive) with A498 renal; 79.8% (inactive) and 98% (inactive) in the experiment with CCRF-CEM leukemia; 122% (inactive) and 87.4% (inactive) in the experiment on MOLT-4 leukemia.
On to `COc1cc2c(c(OC)c1OC)-c1ccc(OC)c(=O)cc1[C@@H](NC(C)=O)CC2`, for which the growth with HCT-15 colon was 12.2% (inactive) and 8.71% (active) and 3.71% (active); in the experiment with HT29 colon it was 9.16% (active) and 7.29% (active) and -16.8% (active); with SNB-75 CNS, 35.6% (inactive) and 76.6% (inactive) and 19.3% (inactive); with SNB-19 CNS, 39.5% (inactive) and 30.5% (inactive) and 19% (inactive); in the experiment on U251 CNS, 22.5% (inactive) and 14.1% (inactive) and 19% (inactive); in the experiment on PC-3 prostate, 25.6% (inactive) and 20.7% (inactive) and 7.6% (active). Besides, the growth is -59.8% (active) and -36.1% (active) and -32% (active) in the experiment with SK-MEL-5 melanoma; 15.7% (inactive) and 18.9% (inactive) and 26.5% (inactive) with LOX IMVI melanoma; 64.5% (inactive) and 62.4% (inactive) in the experiment on SK-MEL-28 melanoma; -1.11% (active) and 20.8% (inactive) and 30.7% (inactive) in the experiment with SK-MEL-2 melanoma; 42.2% (inactive) and 34.6% (inactive) and 35.8% (inactive) in the experiment on EKVX NSCLC; 35.3% (inactive) and 25.5% (inactive) and 46.8% (inactive) with SN12C renal. For the same compound, the growth is 35.8% (inactive) and 44% (inactive) and 21.2% (inactive) in the experiment with UO-31 renal; 61.7% (inactive) and 52.7% (inactive) in the experiment on TK-10 renal; 27.8% (inactive) and 27.2% (inactive) and 30.5% (inactive) in the experiment with ACHN renal; 36.5% (inactive) and 21% (inactive) and 20.3% (inactive) in the experiment with CAKI-1 renal; -0.067% (active) and 15.5% (inactive) in the experiment on A498 renal; 8.93% (active) and 21.5% (inactive) and 3.02% (active) in the experiment on CCRF-CEM leukemia. Besides, the growth in the experiment with MOLT-4 leukemia is 7.82% (active) and 6.6% (active) and 6.73% (active).
For `O=S1(=O)CC(Br)C(Br)C1` (stereo not given), the growth with HCT-15 colon is 49.1% (inactive) and 61.1% (inactive); in the experiment with HT29 colon, 27.7% (inactive) and 79% (inactive); in the experiment with SNB-75 CNS it was 100% (inactive) and 88.8% (inactive); with SNB-19 CNS it was 98.7% (inactive) and 97.2% (inactive); in the experiment with U251 CNS, 98% (inactive) and 97% (inactive); with PC-3 prostate, 86.3% (inactive) and 92.6% (inactive). The growth in the experiment on SK-MEL-5 melanoma is 93.2% (inactive) and 99.2% (inactive); in the experiment with SK-MEL-28 melanoma, 80.8% (inactive) and 106% (inactive); with SK-MEL-2 melanoma, 82.4% (inactive) and 83.3% (inactive); with EKVX NSCLC, 93.9% (inactive); with SN12C renal it was 93.2% (inactive) and 88.3% (inactive); in the experiment with TK-10 renal, 40% (inactive) and 63.8% (inactive). The growth is 42.2% (inactive) and 69.8% (inactive) with ACHN renal; 45.1% (inactive) and 65.5% (inactive) in the experiment with CAKI-1 renal; 112% (inactive) in the experiment with A498 renal; 33.7% (inactive) with CCRF-CEM leukemia; 61.3% (inactive) and 68.6% (inactive) in the experiment on MOLT-4 leukemia.
